The whole screen tested about 390,000 compounds, of which about 4,000 (1%) were called active. About 4% were inconclusive and are not listed. Calls follow the shape of the dose curve; as a rule, active = well fitted inhibition curve with a large enough effect; inconclusive = small, poorly fitted or top-dose-only effect; inactive = no such curve, though single readings can be large or run the other way. The full list was thinned out, with actives kept by preference.
target: Thioredoxin reductase 1, cytoplasmic (Rattus norvegicus) (UniProt O89049); assay: qHTS Assay for Inhibitors of Mammalian Selenoprotein Thioredoxin Reductase 1 (TrxR1): qHTS; details: recombinant rTrxR1, NADPH fluorescence consumption, selenite substrate; series mostly up to 114 µM; activity change, negative = inhibition: at the top concentration; also: nearly all actives have a fitted effect of over 65% in size
Sequence (O89049 whole entry, looked up): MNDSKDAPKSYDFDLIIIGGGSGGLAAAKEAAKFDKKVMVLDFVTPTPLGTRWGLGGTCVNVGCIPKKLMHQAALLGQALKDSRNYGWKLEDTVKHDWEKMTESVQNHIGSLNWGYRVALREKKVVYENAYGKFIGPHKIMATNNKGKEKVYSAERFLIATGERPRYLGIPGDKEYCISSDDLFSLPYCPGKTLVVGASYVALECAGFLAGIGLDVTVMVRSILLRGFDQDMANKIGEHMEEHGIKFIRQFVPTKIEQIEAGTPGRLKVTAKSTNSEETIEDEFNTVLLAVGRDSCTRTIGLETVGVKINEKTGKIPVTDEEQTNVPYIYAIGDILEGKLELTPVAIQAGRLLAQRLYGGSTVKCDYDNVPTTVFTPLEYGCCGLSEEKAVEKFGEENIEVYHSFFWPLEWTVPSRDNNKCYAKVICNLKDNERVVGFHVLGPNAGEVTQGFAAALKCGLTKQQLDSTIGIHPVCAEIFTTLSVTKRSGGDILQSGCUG
Procedure, shortened: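 Rat TrxR1 (90 nM in the dispensed reagent) was pre-reduced with 400 uM NADPH for 5 min at room temperature, then incubated with compound for 15 min. After 400 uM selenite was added, NADPH fluorescence (Ex 340/Em 450 nm) was followed for 8 min.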
% is scaled to controls: 0 for no effect and ±100 for the full control effect; potency is read from the fitted curve at half-maximal effect.

Activity change, negative = inhibition, inactive:
COc1ccc(-n2c(SC)nc(O)cc2=O)cc1 8.9%
COc1ccc(CN2CCC(n3nccc3NC(=O)CCCc3ccccc3)CC2)cc1C -5.11%
CCS(=O)(=O)c1ncc(N(Cc2ccc(F)cc2)Cc2ccco2)c(C(=O)Nc2cc(C)ccc2C)n1 27.3%
COc1ccc(S(=O)(=O)c2c(Nc3cccc(Cl)c3)sc(C(=O)c3ccccc3)c2N)cc1 23.1%
CCN(CC)/[N+]([O-])=N/OCOC(=O)Cc1c(C)n(C(=O)c2ccc(Cl)cc2)c2ccc(OC)cc12 13.3% [at 0.457 µM]
OC(CBr)CN1CCCCC1 (configuration not stated) -14.4%
Nc1ncnc2c1c(I)cn2[C@@H]1C[C@H](N)[C@@H](O)[C@H]1O 15.3% [at 57.1 µM]
COc1ccc(NS(=O)(=O)c2cc(NC(=O)CC(=O)c3ccc([N+](=O)[O-])cc3)ccc2C)cc1 8.24%
COC(=O)C(CC(C)C)NS(=O)(=O)c1cc(Br)ccc1Br (configuration not stated) 4.6%
COc1ccccc1/C=C/C1=NC(=C\N(C)C)/C(=O)O1 9.66% [at 57.1 µM]
Cc1cccc(NC(=O)COC(=O)c2ccccc2OCc2cccc(Br)c2)c1 11.2%
Cc1cc[n+](C2CCCCC2)cc1 16.9%
Cc1ccc(CNC(=O)CCNS(=O)(=O)c2ccc3c(c2)oc(=O)n3C)cc1 5.75%
CCC(Sc1nc2n[nH]c(C)c2c(=N)n1-c1ccccc1Cl)C(=O)N(CC)CC (configuration not stated) -4.73% [at 57.1 µM]
Cc1ccccc1CNC(=O)C1CCCN(S(=O)(=O)N(C)c2ccc(F)cc2)C1 (configuration not stated) -1.25%
Cc1nnc(SCCCCSc2nnc(C)c(=O)[nH]2)[nH]c1=O 12.5% [at 11.4 µM]
CCOc1ccc(NC(=O)CCc2c(C)nn(-c3ccc(N4CCCC4)nn3)c2C)cc1 17.2% [at 57.1 µM]
C#CC(C)(CC)NC(=O)Cn1nnc(-c2ccc(OCc3c(F)cccc3Cl)cc2)n1 (configuration not stated) 28.4%
CCC(=O)N1CCc2cc(S(=O)(=O)NC(C(=O)NCCc3ccc(C)cc3)C(C)C)ccc21 (configuration not stated) 19%
O=C(O)CCS(=O)(=O)c1ccc(-c2ccccc2)cc1 -6.99%
COc1ccc(-c2nc3nc(C)cc(C)n3c2Nc2c(C)cccc2C)cc1 5.66%
CCn1cc(CN2CCC(n3nccc3NC(=O)CCCc3ccccc3)CC2)c(C)n1 18.4%
COc1ccccc1/C=C/C(=O)OCC(=O)NC1CCCCCC1 2.32%
CN(C)S(=O)(=O)c1ccc(C(=O)N(Cc2cccnc2)c2nc3c(F)cc(F)cc3s2)cc1 1.57% [at 57.1 µM]
O=C(NCC(c1cccnc1)N1CCc2ccccc21)c1cccc(C(F)(F)F)c1 (configuration not stated) -5.37%
COc1ccccc1CNC(=O)CS(=O)(=O)c1cccc2nsnc12 5.68% [at 57.1 µM]
COc1ccccc1CNC(=O)C(Cc1ccccc1)NS(=O)(=O)c1ccc2c(c1)oc(=O)n2C (configuration not stated) 15.7%
O=C1COc2ccc(-c3csc(-c4ccc(Cl)cc4)n3)cc2N1 4.52%
COc1ccc(OC)c(NC(=O)CSc2nc3ccccc3nc2N2CCCCC2)c1 -6.8%
CSc1ncc(Cl)c(C(=O)Nc2ccc(S(=O)(=O)N3CCCC(C)C3)cc2)n1 (configuration not stated) 20.8%
COc1ccc(NC(=O)c2ccc3nc(CCc4ccccc4)oc3c2)c(OC)c1 22.7% [at 57.1 µM]
COc1ccc(-c2nc(C)c(CCNC(=O)c3ccc(C(F)(F)F)cc3)s2)cc1OC 14.7% [at 57.1 µM]
CC(C)(C)OC(=O)N1CCC(c2c(C(=O)NCCc3ccsc3)cnn2-c2ccc(F)cc2F)CC1 19%
COc1ccc(CN(Cc2ccccc2)C(=O)c2ccc(O)cc2)cc1COc1ccc(NC(C)=O)cc1 -8.02%
COc1ccccc1N1CCN(C(CNC(=O)C(=O)NCc2ccc(C)cc2)c2cccnc2)CC1 (configuration not stated) 6.53%
Cc1nn(-c2ccc(N3CCCCC3)nn2)c(C)c1CCC(=O)NCc1ccc(F)cc1 15.3% [at 57.1 µM]
CC1CC(=NNC(=O)C2COc3ccccc3O2)CC(C)(C)C1 (configuration not stated) 18.3%
CN(N=O)c1ccc(C=C2c3ccccc3-c3ccccc32)cc1 11.1%
COc1ccc(C)cc1NC(=O)COCc1cc(-c2cccs2)on1 15%
COc1ccc(OC)c(NC(=O)Cn2c(=O)n(Cc3ccccc3)c(=O)c3ccccc32)c1 23.8%
CN(C)Cc1cn(-c2ccccc2)nc1-c1ccccc1 13.8%
Cn1c(SCC(=O)Nc2ccc(N3CCOCC3)cc2)nnc1C(F)(F)F 15.9%
COc1ccc(C(=O)COC(=O)CCCC(=O)Nc2cc(C(F)(F)F)ccc2Cl)cc1 -7.49%
O=C(CNS(=O)(=O)c1cccs1)N1CCN(c2ccccc2Cl)CC1 18.1%
Cc1ccc(OCC(=O)Nc2cccc3c2CCCC3)cc1C 7.88%
O=C(NCc1ccco1)c1ccc(NS(=O)(=O)c2cccc([N+](=O)[O-])c2)cc1 -1.92%
Cc1ccc(CN(C(=O)COc2ccc(Cl)cc2C)C2CCS(=O)(=O)C2)o1 (configuration not stated) -11.1%
Nc1ccccc1N 14.3%
COc1cc(OC)c(OC)cc1/C=C1\C=Cc2ccccc21 -6.02%
CCOc1cccc(NC(=O)CSc2ncc(-c3ccc(Cl)cc3)[nH]2)c1 3.45%
Cc1ccc(SCC(CC(C)C)N2CCN(CCc3ccccc3)CCC2=O)cc1 (configuration not stated) -13.2%
O=C(OCc1cc(Cl)ccc1OC(F)F)c1cccnc1 19.4%
CCOc1ccc(C(NC(=O)c2cc(OC)c(OC)c(OC)c2)c2cc(Cl)c3cccnc3c2O)cc1 (configuration not stated) 17.2% [at 57.1 µM]

Potency, inactive:
CCOc1ccc(C2C(=O)N(C3CCCCC3)CC(=O)N2CCC2=CCCCC2)cc1OC (configuration not stated)

Potency, active:
COc1c(O)ccc2c1CN1CCc3cc4c(cc3C1C2)OCO4 (configuration not stated) 50.1 µM
CC1=C/C(=N\OS(=O)(=O)c2ccccc2)C=CC1=O 1.78 µM
CCOc1ccc(N(Cc2ccccc2)C(=O)c2nc(S(C)(=O)=O)ncc2Cl)cc1 2.24 µM
COc1ccc2c(c1OC)C(=O)OC2Nc1nc(-c2ccccc2)cs1 (configuration not stated) 4.47 µM
O=C(NC(=S)Nc1ccccc1C(=O)O)c1ccc(-c2ccc(Br)cc2)o1 44.7 µM
Cc1ccccc1-n1nc(C)c2c1N=C1C(Cl)=CC(Cl)=CN1C2c1ccc(C(=O)O)cc1 (configuration not stated) 12.6 µM
COc1cccc2sc(N(CCCN(C)C)C(=O)CCS(=O)(=O)c3ccccc3)nc12 1.58 µM
O=c1[nH]c2ccccc2n2c(-c3ccccc3)nnc12 0.708 µM
Cc1nccc(-c2ccc(-n3c(C)ccc3C)cc2)n1 79.4 µM
Cc1cc2[nH]ncc2cc1NC(=S)NC(=O)c1ccccc1 7.08 µM
Cc1ccc(NC(=O)c2cc(-c3ccc(C)o3)nc3ccccc23)nc1 14.1 µM
Cc1ccc(-c2nc(CS(=O)CC(=O)N3CCN(c4ncccn4)CC3)c(C)o2)cc1 (configuration not stated) 10 µM
COc1cc(Cl)c(C)cc1NC(=O)CSc1nnc(-c2ccco2)n1CC(C)C 12.6 µM

Reference: PubChem BioAssay AID588453 (National Center for Advancing Translational Sciences (NCATS), 2011)
